Experimental data: the supplement of paper PMC7184167
Counter-ions that a name gives are not always drawn.

The molecules below were run on replication-induced senescent mouse newborn dermal fibroblasts (NBF) (assay: relative cell viability of senescent cells (fraction); higher = less killing of senescent cells). Conditions: 1 µM; 3 days.
Procedure: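 Replication-induced senescent newborn mouse skin fibroblasts (NBFs) in 24-well plates were treated with a Selleck FDA-approved drug library at 1 µM for 3 days.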

| Structure (SMILES) | relative cell viability |
| --- | --- |
| CC(=O)Oc1ccccc1C(=O)Nc1ncc([N+](=O)[O-])s1 [Nitazoxanide] | 0.698 |
| Nc1ncnc2c1ncn2[C@@H]1O[C@H](CO)[C@@H](O)[C@H]1O [Adenosine] | 0.937 |
| O=C(N[C@H](CO)[C@H](O)c1ccc([N+](=O)[O-])cc1)C(Cl)Cl [Chloramphenicol] | 0.706 |
| Cc1nc(C(=O)NCC(=O)O)c(O)c2ccc(Oc3ccccc3)cc12 [Roxadustat (FG-4592)] | 1.03 |
| Cc1cccc(Nc2ccncc2S(=O)(=O)NC(=O)NC(C)C)c1 [Torsemide] | 0.965 |
| CC(=O)O[C@@]12CO[C@@H]1C[C@H](O)[C@@]1(C)C(=O)[C@H](O)C3=C(C)[C@@H](OC(=O)[C@H](O)[C@@H](NC(=O)OC(C)(C)C)c4ccccc4)C[C@@](O)([C@@H](OC(=O)c4ccccc4)[C@H]21)C3(C)C [Docetaxel] | 0.565 |
| Oc1ccc(/C=C/c2cc(O)cc(O)c2)cc1 [Resveratrol] | 1.02 |
| CCC(=O)OCC(=O)[C@@]1(OC(=O)CC)[C@@H](C)C[C@H]2[C@@H]3CCC4=CC(=O)C=C[C@]4(C)[C@@]3(F)[C@@H](O)C[C@@]21C [Betamethasone Dipropionate] | 0.902 |
| O=c1[nH]c(=O)n([C@H]2C[C@H](O)[C@@H](CO)O2)cc1C(F)(F)F [Trifluridine] | 0.971 |
| Cn1ccnc1S [Methimazole] | 0.994 |
| Cc1nc(=O)c2cc(CN(C)c3ccc(C(=O)N[C@@H](CCC(=O)O)C(=O)O)s3)ccc2[nH]1 [Raltitrexed] | 0.916 |
| O=S(=O)(O)CCS [Mesna] | 1.04 |
| CCCC(CCC)C(=O)O [Valproic acid sodium salt (Sodium valproate)] | 1.11 |
| Cc1cn([C@@H]2C[C@@H](O)[C@H](CO)O2)c(=O)[nH]c1=O [Telbivudine] | 1 |
| COc1ccccc1OCCNCC(O)COc1cccc2[nH]c3ccccc3c12 (configuration not stated) [Carvedilol] | 1.14 |
| OC(CNCC(O)C1CCc2cc(F)ccc2O1)C1CCc2cc(F)ccc2O1 (configuration not stated) [Nebivolol] | 0.256 |
| CC(C)c1cc(C(=O)N2Cc3ccc(CN4CCN(C)CC4)cc3C2)c(O)cc1O | 0.0951 |
| C[C@@H]1C/C=C/C=C/C=C/C=C/[C@H](O[C@@H]2O[C@H](C)[C@@H](O)[C@H](N)[C@@H]2O)C[C@@H]2O[C@](O)(C[C@@H](O)C[C@H]3O[C@@H]3/C=C/C(=O)O1)C[C@H](O)[C@H]2C(=O)O [Natamycin] | 0.0794 |
| COc1ccc(Cl)cc1C(=O)NCCc1ccc(S(=O)(=O)NC(=O)NC2CCCCC2)cc1 [Glyburide (Glibenclamide)] | 1.02 |
| Nc1cccc2c1C(=O)N(C1CCC(=O)NC1=O)C2=O (configuration not stated) [Pomalidomide] | 1.19 |
| Oc1ccc(OCc2ccccc2)cc1 [Monobenzone] | 0.981 |
| CCOc1nc2cccc(C(=O)O)c2n1Cc1ccc(-c2ccccc2-c2nnn[nH]2)cc1 [Candesartan] | 1.02 |
| CC(C(=O)O)c1cccc(Oc2ccccc2)c1 (configuration not stated) [Fenoprofen Calcium] | 1.13 |
| O=C(/C=C/c1cccc(S(=O)(=O)Nc2ccccc2)c1)NO [Belinostat (PXD101)] | 0.941 |
| COc1cc2c(Oc3ccc4[nH]c(C)cc4c3F)ncnc2cc1OCCCN1CCCC1 [Cediranib (AZD2171)] | 0.269 |
| Nc1nc2c(ncn2COCCO)c(=O)[nH]1 [Aciclovir] | 1.06 |
| COC(=O)C1=C(C)NC(C)=C(C(=O)OC)C1c1ccccc1[N+](=O)[O-] [Nifedipine] | 1.01 |
